KCNQ2 block = blocks the rat KCNQ2 potassium channel; O88943; B-score at 10 µM; CHO-K1 KCNQ2, FluxOR thallium flux, 20 min; hits give low values; actives 1.1% (n = 310,000);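 active means fluorescence ratio B-score at most minus 3 library SDs, with starting brightness B-score within 2 library SDs, cut at about -5.5 in these data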
KCNQ2 enhance = enhances the rat KCNQ2 potassium channel; CHO-K1 KCNQ2, FluxOR thallium flux fluorescence; hits give high values; actives 0.54% (n = 310,000); O88943; AID 2239; B-score at 10 µM;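 active means fluorescence ratio B-score at least 3 SD of library B-scores, with initial fluorescence B-score within 3 of them, cut at about 5.3 in these data; same plate scores as AID 2156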;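 further: B-score of peak minus minimum over baseline fluorescence ratio after K+ and Tl+ stimulus; positive B-score means potentiation of KCNQ2 with more thallium influx and brighter signal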
KCNQ2 block conf = rat KCNQ2 channel inhibition, confirmatory screen | KCNQ2-expressing cells, thallium flux; hits give low values | activity change, negative = inhibition, % at 10 µM | actives 57% (n = 1,000) | shares compounds with KCNQ2 block;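 further: 0% = vehicle wells and values are ratio percent relative to vehicle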
KCNQ1 spec = KCNQ2 inhibitor that also affects human KCNQ1 channel; KCNQ1-expressing cells, FluxOR thallium flux fluorescence; hits give low values; shares compounds with KCNQ2 block; AID 493026; activity change, negative = inhibition, % at 10 µM; actives 15% (n = 1,000);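 active means activity change at least 3 SD of negative controls below their mean in both duplicate wells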;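 further: CHO cells stably transfected with KCNQ1 and depolarized by potassium stimulus; peak minus minimum fluorescence over baseline after thallium addition; 0% = vehicle negative control and -100% = blank without thallium stimulus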
CHO Tl ctr = KCNQ2 inhibitor counter-screen hit in parental CHO cells; actives 14% (n = 1,000); activity change, % at 10 µM; shares compounds with KCNQ2 block; thallium flux counter-screen; hits give low values; AID 493029;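 further: 0% = vehicle negative controls with stimulus buffer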
KCNQ2 inh confirm = rat KCNQ2 inhibition confirmed by electrophysiology; actives 49% (n = 550); calls only at 10 µM; KCNQ2-expressing cells, automated patch clamp current; shares compounds with KCNQ2 block
Numbers without * were called inactive; i = inactive; x = no result shown; + = active, no number. Sampled rows, rich in hits. Any-hit rate of the full collection: about 1.6%. Unless noted, how the calls were made is not given here.

SMILES	KCNQ2 block	KCNQ2 enhance	KCNQ2 block conf	KCNQ1 spec	CHO Tl ctr	others
CCCCNC(=O)c1onc(CSc2cc(C)cc(C)c2)c1C(=O)O	i	1.9	x	x	x
Clc1cccc(CN2CCSCC2)c1Cl	i	x	x	x	x
CCCNC(=S)Nc1ccc(Br)cc1	i	2.28	x	x	x
COc1ccc(NC(=O)c2cn(-c3ccccc3)nc2-c2ccncc2)cc1	i	x	x	x	x
Cc1ccc(S(=O)(=O)CCC(=O)OCn2nnc3ccccc3c2=O)cc1	i	x	x	x	x
O=C(NCc1ccco1)c1nc2nc(-c3cccs3)cc(C(F)(F)F)n2n1	i	0.75	x	x	x
O=C(Cn1nnc(-c2ccccc2Cl)n1)NCc1ccc2c(c1)OCO2	i	0.34	x	x	x
COc1ccccc1N1CCN(/N=C/c2cccc(Cl)c2)CC1	-7.03*	-7.03	-29.5%*	i	i	KCNQ2 inh confirm=+
COc1cccc(CNC(=O)CCC2CCCN(C(=O)c3ccoc3)C2)c1 (configuration not stated)	i	0.47	x	x	x
O=c1oc(-c2ccccc2)nc2c1C1(CCCCC1)Cc1ccccc1-2	-8.67*	-8.67	i	i	i
COc1ccc(-c2cc(C(=O)N3CC(C)CC(C)C3)c3ccccc3n2)cc1OC (configuration not stated)	-10.6*	-10.6	-31.0%*	i	i	KCNQ2 inh confirm=+
COc1ccc(Cl)cc1NC(=O)C1CC(=O)N(C2CCCCC2)C1 (configuration not stated)	i	x	x	x	x
NS(=O)(=O)c1ccc(CCNCc2ccccc2OCc2ccc(F)cc2)cc1	i	0.56	x	x	x
C=C(C)C1CC=C(C)/C(=N/NC(=O)COc2cccc3ccccc23)C1 (configuration not stated)	-9.24*	-9.24	i	i	i
Cc1nn(C)c(C(=O)Sc2cccc(Cl)c2)c1[N+](=O)[O-]	-9.67*	-9.67	-47.0%*	-49.5%*	-34.5%*	KCNQ2 inh confirm=i
Cc1ccnc(NS(=O)(=O)c2ccc(NC(=O)CSc3nc(-c4ccccc4)cc(=O)[nH]3)cc2)n1	i	0.29	x	x	x
Cc1cc(N2CCCCC2)nc(SCC(=O)c2ccccc2)n1	i	x	x	x	x
O=C(CCN1CCCC1Cc1ccccc1)c1ccc2c(c1)OCCO2 (configuration not stated)	-7.9*	-7.9	-35.0%*	-29.5%*	-24.5%*	KCNQ2 inh confirm=+
COc1ccc(CCNC(=S)NC2CCN(Cc3ccccc3)CC2)cc1	i	0.76	x	x	x
O=C1NC2(Nc3ccccc31)C(=O)Nc1ccccc12 (configuration not stated)	i	0.11	x	x	x
CCCCCn1c(=S)[nH]c2ncccc2c1=O	i	3.11	x	x	x
O=C1c2ccsc2SCCN1Cc1c(F)cccc1Cl	i	x	x	x	x
Cc1c(Cl)cccc1NC(=O)CS(=O)(=O)c1ccccc1	i	x	x	x	x
O=C(NCc1ccco1)c1ccc(-c2ccccc2Cl)o1	-7.11*	-7.11	i	i	i
O=C(O)c1cc(-n2[nH]c(=O)c3ccccc3c2=O)ccc1Cl	i	x	x	x	x
SMILES	KCNQ2 block	KCNQ2 enhance	KCNQ2 block conf	KCNQ1 spec	CHO Tl ctr	others
CCCNC(=O)c1ccc(N2CCC3(CC2)CC(c2ccccc2)=NO3)c(NC(=O)c2ccc(Br)cc2)c1	i	x	x	x	x
Cc1ccc(NC(=O)C(NC2CCCC2)c2ccccc2)cc1Cl (configuration not stated)	-6.81*	-6.81	-36.5%*	-39.0%*	-36.0%*	KCNQ2 inh confirm=i
CCN(CC)C(=O)COc1c(-c2ccco2)oc2ccccc2c1=O	i	0.61	x	x	x
Cc1nc(Sc2ccccc2)c(C#N)cc1-c1ccccc1	-9.35*	-9.35	i	i	i
N#Cc1cc(-c2ccccc2)cnc1Sc1ccc(Cl)cc1	-6.81*	-6.81	i	i	i
O=C(Nc1cccc(Cl)c1N1CCCC1)c1ccc([N+](=O)[O-])o1	i	0.07	x	x	x
CCN(CC(=O)Nc1ccc(OC)cc1)C(=O)c1oc2c(Cl)cccc2c1C	i	0.26	x	x	x
O=C1Nc2cc(Cl)c(Cl)cc2N(O)N1c1ccc(Cl)c(Cl)c1	i	x	x	x	x
CC(=O)n1cc(N(C(=O)CCl)c2ccc([N+](=O)[O-])cc2)c2ccccc21	i	x	x	x	x

Assay outcomes as filed in PubChem BioAssay.
